Experimental data taken from ChEMBL document CHEMBL3433997, “St. Jude Leishmania screening dataset” (2016).

Legend:
Assay type in all cases: functional
[1] = biological target: Solute carrier family 2, facilitated glucose transporter member 1 (Homo sapiens) (UniProt P11166); assay: ST_JUDE_LEISH: Cytotoxicity at 2uM final concentration against transgenic Leishmania Mexicana promastigotes LmGLUT1 that are glucose transport deficient and complemented with the human glucose transporter GLUT1. Activity is measured by DNA content using SYBR green in vitro
[2] = biological target: Hexose transporter 1 (Plasmodium falciparum) (UniProt O97467); assay: ST_JUDE_LEISH: Cytotoxicity at 2uM final concentration against transgenic Leishmania Mexicana promastigotes LmPfHT that are glucose transport deficient and complemented with the Plasmodium falciparum hexose transporter. Activity is measured by DNA content using SYBR green in vitro
[3] = biological target: Glucose transporter (Leishmania mexicana) (UniProt O61059); assay: ST_JUDE_LEISH: Cytotoxicity at 2uM final concentration against transgenic Leishmania Mexicana promastigotes LmGT2 that are glucose transport deficient and complemented with the L. Mexicana glucose transporter 2. Activity is measured by DNA content using SYBR green in vitro

Sequence of Solute carrier family 2, facilitated glucose transporter member 1 (Homo sapiens) (P11166 whole entry): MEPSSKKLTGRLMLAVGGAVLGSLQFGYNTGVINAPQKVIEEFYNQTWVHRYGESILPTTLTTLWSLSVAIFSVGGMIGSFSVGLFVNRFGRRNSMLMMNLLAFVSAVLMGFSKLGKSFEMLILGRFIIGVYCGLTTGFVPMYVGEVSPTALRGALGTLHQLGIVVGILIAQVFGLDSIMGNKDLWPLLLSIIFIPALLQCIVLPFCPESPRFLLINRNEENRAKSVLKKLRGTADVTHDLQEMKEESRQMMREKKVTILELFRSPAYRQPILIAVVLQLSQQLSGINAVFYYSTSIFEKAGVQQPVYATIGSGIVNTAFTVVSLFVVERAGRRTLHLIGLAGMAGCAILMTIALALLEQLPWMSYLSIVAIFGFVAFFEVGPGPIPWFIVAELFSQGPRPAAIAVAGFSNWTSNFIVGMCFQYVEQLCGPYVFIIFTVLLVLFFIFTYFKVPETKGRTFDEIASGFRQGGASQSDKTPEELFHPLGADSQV

| SMILES | inhibition [1] [%] | inhibition [2] [%] | inhibition [3] [%] |
| --- | --- | --- | --- |
| O=C(CNc1ccncc1)c1c[nH]c2ccccc12 | 0.52 | 2.3 | 0.74 |
| CC(C)(C)c1ccc(S(=O)(=O)Nc2ccccc2N2CCOCC2)cc1 | 6.54 | 4.11 | 0.2 |
| O=C(Cc1ccccc1)NC(c1ccc(Cl)cc1)c1ccc2cccnc2c1O (stereo not drawn) | 6.92 | 4.47 | 1.97 |
| CCOC(=O)c1ccc(NC(=O)Nc2cccc(-c3cccc(-c4nc5cccc(C)c5[nH]4)c3)c2)cc1 | 2.35 | 3.22 | 1.01 |
| Cc1ccc2nc(C)cc(N/N=C/c3cccc([N+](=O)[O-])c3)c2c1 | 4.41 | 4.99 | 1.37 |
| Cc1cc(N[C@@H](Cc2ccccc2)C(=O)NCc2cccs2)nc(NCCc2ccccn2)n1 | 6.58 | 3.27 | 1.45 |
| Cc1cc2nc(-c3ccc(/C=C/C(=O)NCCc4ccccc4)cc3)[nH]c2cc1C | 1.09 | 0.54 | 0.56 |
| O=[N+]([O-])c1ccc(/C=N/Nc2cc(-c3ccccc3)nc3ccccc23)o1 | 9.16 | 7.41 | 5.71 |
| C#CCNCc1ccc(-c2ccc(-c3nc4cc(C(F)(F)F)ccc4[nH]3)s2)cc1 | 0.44 | -0.12 | -1.09 |
| COc1cccc(NC(=O)c2cc(C(=O)Nc3cccc(OC)c3)cc([N+](=O)[O-])c2)c1 | 2.37 | 3.98 | 1.08 |
| CN(C)c1ccc(-c2ccc(C(=O)NC3CCN(Cc4ccc(F)cc4)CC3)s2)cc1 | 5.83 | -1.68 | 3.76 |
| CNc1nc(N/N=C/c2cc([N+](=O)[O-])c(Cl)cc2Cl)nc(Nc2cccc(C(F)(F)F)c2)n1 | 4.8 | 2.41 | 0.84 |
| Cc1nc2ccc3ccc(CNc4ccc5c(c4)CN([C@H](CCC(=O)O)C(=O)O)C5=O)cc3c2c(=O)[nH]1 | 3.36 | 2.42 | 10 |
| CCCCC1(NC(=O)[C@@H](Nc2ccc(C#N)c3ccccc23)C2CCCCC2)CCCCC1 | -1.28 | -0.56 | -0.93 |
| CC1(C)CNCc2cc(NC(=O)/C=C/c3ccc(Cl)cc3)ccc21 | 0.41 | -2.52 | 2.38 |
| COc1ccc2ncc(Cl)c(NCC3(O)CCC(NCc4ccc5c(n4)NC(=O)CS5)CC3)c2n1 (stereo not drawn) | 4.63 | 3.3 | 1.82 |
| Cc1c(C(=O)N2CCc3cc4nccc(N5CCN6CCC[C@H]6C5)c4cc32)cnn1-c1ccc(C#N)cc1 | 3.57 | 3.55 | 2.9 |
| CCN1C(c2ccc(Cl)cc2)C(CNCc2ccccc2O)CC1(C)CO (stereo not drawn) | 8.9 | 7.62 | 4.57 |

| SMILES | inhibition [1] [%] | inhibition [2] [%] | inhibition [3] [%] |
| --- | --- | --- | --- |
| Oc1ccc(Cc2cc(Oc3c(I)cc(CCc4ncc[nH]4)cc3I)ccc2O)cc1 | 0.12 | 1.92 | 1.23 |
| COc1ccc(OCC(=O)Nc2nc(-c3ccc(OC)cc3)c(C)s2)cc1 | 1.08 | 0.94 | -1.09 |
| O=C(Nc1cccc(CN2CCN(C(=O)c3ccccc3)CC2)c1)c1ccco1 | 3.67 | 3.78 | 7.1 |
| CNC(=O)c1ccc2nc(-c3ccc(-c4ccccc4)cc3)n(CC3CCN(CC4CCCC4)CC3)c2c1 | 1.8 | 0.69 | 1.13 |
| O=C(Nc1cccc(CN2CCCN(CC3CC3)CC2)c1)c1ccc(Cl)c(Cl)c1 | 10.8 | 10.2 | 12.6 |
| O=[N+]([O-])c1cccc(NC(=S)N2CCCN(Cc3ccc(F)cc3F)CC2)c1 | 0.91 | 1 | 0.66 |
| CC(CCCCC(=O)Nc1ccc(CC(C)NCCc2cccc(Cl)c2)cc1)NCCc1cccc(Cl)c1 (stereo not drawn) | 0.84 | 2.45 | -1.1 |
| Cc1ccc2nc(C)cc(N/N=C/c3ccccc3[N+](=O)[O-])c2c1 | 10.8 | 6.78 | 7.96 |
| CCC1(CC)NC(N)=NC(=N)N1OCc1ccc(Cl)c(Cl)c1 | 4.32 | 3.75 | 4.43 |
| CC(C)(C)c1ccc(CN2CCC(CNC(=O)c3cc(-c4ccccc4F)cs3)C2)cc1 (stereo not drawn) | -1.08 | -2.3 | 0.9 |
| CCCCc1nc2nc(N)nc(N)c2cc1CCC | 1.72 | 6.46 | 1.5 |
| O=C(CC1CCCCC1)NCC(NCCCNc1cc(=O)c2ccccc2[nH]1)c1cc(Br)cc(Br)c1 (stereo not drawn) | 3.89 | -1.16 | 2.63 |
| O=C(Nc1ccc2c(c1)CCN2C1CCN(Cc2cccc(F)c2F)C1)c1ccco1 (stereo not drawn) | 2.08 | 1.62 | 2.93 |
| CC(C)c1ccc(CN2CCC(NC(=O)c3ccc(-c4ccccc4F)s3)CC2)cc1 | 0.51 | 0.39 | -1.39 |
| CCc1c[nH]c2c(N(c3ccccc3)S(C)(=O)=O)cc(C(=O)N[C@@H](Cc3ccccc3)[C@H](O)CNC(C)(C)CCCC(C)C)cc12 | 0.74 | 1.65 | 0.18 |
| CS(=O)(=O)Nc1ccc2[nH]cc(C3CCN(CC(O)C4CCN(C(=O)/C=C/c5ccc(Cl)c(Cl)c5)CC4)CC3)c2c1 (stereo not drawn) | 4.85 | 2.94 | 3.3 |
| CC(C)(C)C1CCc2nc(N)nc(N)c2C1 (stereo not drawn) | 44.3 | 55.5 | 46.5 |
| Cc1cc(C)n2nc(C(=O)Nc3cc(C(F)(F)F)ccc3N3CCOCC3)nc2n1 | 3 | 2.82 | 3.81 |
